According to PubChem BioAssay:
“And” between values parts separate entries of the source, which are not always exact repeats. Equal values may be shown once. Inconclusive results are not listed. The source made the active and inactive calls. Unless noted, no stated cut-off is given here; in the data, active means inhibition above about 80%; inactive means the rest.

Key:
[1] = CRL2098 osteosarcoma cell growth inhibition, synergistic combos for chromothripsis tumors, BGB or cisplatin IC20 combos (AID 1671454); details: CRL2098 osteosarcoma cells, drug combinations, stronger effect = higher value;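 further: cells exposed for 96 h before readout; 0% = vehicle DMSO and 100% = killing by high DMSO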
[2] = HD-MB03 medulloblastoma cell growth inhibition, synergistic combos for chromothripsis tumors, BGB or cisplatin IC20 combos (AID 1671455; in the data active means inhibition above about 83%;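 further: 0% = vehicle DMSO and 100% = high DMSO as cytotoxic control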); details: HD-MB03 medulloblastoma cells, stronger effect = higher value
[3] = UWB1.289 ovarian carcinoma cell growth inhibition, synergistic combos for chromothripsis tumors, BGB or cisplatin combos (AID 1671456); details: UWB1.289 ovarian carcinoma cells, stronger effect = higher value;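 further: cells exposed to compound for four days; 0% = vehicle DMSO and 100% = killing by high DMSO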
[4] = LFS_MB_2R medulloblastoma cell growth inhibition, synergistic combos for chromothripsis tumors, cisplatin combos (AID 1671457); details: LFS_MB_2R medulloblastoma cells, stronger effect = higher value;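 further: cells exposed to compound for four days before readout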
[5] = UWB1.289_BRCA1 ovarian cancer growth, cell-based, BGB or cisplatin combinations (AID 1671459); details: UWB1.289 BRCA1 ovarian carcinoma, drug combinations, stronger effect = higher value
[6] = human astrocyte viability loss, single and combined drugs, cytotoxicity control for chromothriptic childhood tumor combination screen, cell-based, BGB or cisplatin IC20 combos (AID 1671460); details: Human astrocytes, drug combinations, stronger effect = higher value;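 further: cells exposed to compounds for 96 hours before viability readout; 0% = vehicle and 100% = killing control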
[7] = liver-stage malaria parasite growth inhibition, primary screen, cell-based, HepG2, luciferase luminescence, HepG2 viability (AID 624349; in the data active means parasite load remaining mostly below about 12%, no sharp cut-off; inactive means mostly above about 10%;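 further: 100% = mean of DMSO negative control wells on the same plate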); details: P. berghei liver stage in HepG2, luciferase luminescence, concentration not given here; parasite load remaining: stronger effect = lower value; viability: measured here: HepG2 viability without parasites
[8] = growth inhibition of DIPG glioma cells, dose response, cell-based, SU-DIPG-XIII, MIPE5.0, CellTiter-Glo, qHTS (AID 1347064; cut-off not given, nearly all actives have AC50 up to about 23 µM;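 on AC50: cells exposed to compound for 48 hours before the viability read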); details: SU-DIPG-XIII viability, CellTiter-Glo ATP luminescence
[9] = viability rescue of complex I mutant cybrids, primary screen, cell-based, galactose medium, ATP luminescence (AID 1645843;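 active means z-score of at least 1.8 in each of two replicates, scored against plate mean and spread of sample wells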;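 further: positive z means more ATP and so rescue of galactose-driven cybrid death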); details: complex I mutant cybrid cells, 72 h, stronger effect = higher value
[10] = molecular target: NAD(+) hydrolase SARM1 (Homo sapiens) (UniProt Q6SZW1); test: SARM1 TIR NADase inhibitors, cell lysate, NAD-Glo luminescence (AID 1508614;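 active means compound whose remaining NAD level is above about 45 nM, limit read from the data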); details: SAM-TIR HEK293T lysate NADase, at 1 µM, stronger effect = higher value
Sequence of NAD(+) hydrolase SARM1 (Homo sapiens) (Q6SZW1 whole entry, looked up): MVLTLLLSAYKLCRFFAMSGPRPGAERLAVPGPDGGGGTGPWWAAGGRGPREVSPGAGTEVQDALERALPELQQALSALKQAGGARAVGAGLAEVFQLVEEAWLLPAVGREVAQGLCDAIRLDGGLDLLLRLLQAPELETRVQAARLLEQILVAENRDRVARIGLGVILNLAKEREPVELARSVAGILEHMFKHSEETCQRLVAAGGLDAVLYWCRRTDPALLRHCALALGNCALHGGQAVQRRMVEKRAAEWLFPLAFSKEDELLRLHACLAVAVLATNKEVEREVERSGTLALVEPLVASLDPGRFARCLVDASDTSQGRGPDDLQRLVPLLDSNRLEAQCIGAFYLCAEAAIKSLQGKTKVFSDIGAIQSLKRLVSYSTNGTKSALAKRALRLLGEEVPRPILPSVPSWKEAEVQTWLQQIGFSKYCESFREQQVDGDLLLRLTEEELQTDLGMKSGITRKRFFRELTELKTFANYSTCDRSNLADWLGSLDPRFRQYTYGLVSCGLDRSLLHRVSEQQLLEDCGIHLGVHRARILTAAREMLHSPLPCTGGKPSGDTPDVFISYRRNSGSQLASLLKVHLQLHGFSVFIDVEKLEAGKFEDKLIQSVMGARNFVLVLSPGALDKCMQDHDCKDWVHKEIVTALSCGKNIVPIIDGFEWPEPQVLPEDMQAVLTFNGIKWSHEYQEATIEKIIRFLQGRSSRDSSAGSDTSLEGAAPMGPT

[11] = inhibitors of Cryptococcus chitosan production, flow cytometry, Cibacron Brilliant Red staining (AID 1347148; call rule not given here;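 further: compound exposure lasted three days at 37 degrees C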); details: Cryptococcus neoformans chitosan, stronger effect = lower value; at 10 µM unless noted
[12] = circadian clock period modulators, cell-based, LOPAC library, luminescence reporter (AID 2774; call rule not given here;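 further: values are relative to mean of DMSO wells on each plate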); details: circadian reporter cells, at 7 µM, actives lie on both sides
[13] = tested on: Hepatitis C virus NS3 helicase; test: HCV NS3 helicase inhibitors, primary screen, biochemical, fluorescence polarization, LOPAC1280 library (AID 687035; in the data active means inhibition above about 37%); details: Purified HCV NS3 helicase, Cy5-dT15 ssDNA binding fluorescence polarization; stronger effect = higher value; concentration not given here
[14] = Cy5 fluorescence quenching or enhancement artefacts, artefact control for HCV NS3 helicase inhibitor project, biochemical, LOPAC1280 (AID 687037; call rule not given here); details: Cy5-DNA-NS3h complex fluorescence interference counterscreen
[15] = phospholipid biosynthesis inhibitors in animal cells, primary screen, cell-based, LOPAC library, screen 4 (AID 1347384; call rule not given here); details: phospholipid biosynthesis inhibition screen, at 10 µM
[16] = molecular target: Mitogen-activated protein kinase 7 (Homo sapiens) (UniProt Q13164); test: ERK5 transactivation activators in reporter cells, primary screen, cell-based, HTS (AID 1508626;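 active means luciferase signal above three times the same-plate solvent-only control wells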;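 further: luciferase driven by Gal4-ERK5 fusion binding five Gal4 sites before minimal TATA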); details: HeLa Gal4-ERK5 transactivation, 18 h, at 5 µM, stronger effect = higher value
Sequence of Mitogen-activated protein kinase 7 (Homo sapiens) (Q13164 whole entry, looked up, the tested form may be a part): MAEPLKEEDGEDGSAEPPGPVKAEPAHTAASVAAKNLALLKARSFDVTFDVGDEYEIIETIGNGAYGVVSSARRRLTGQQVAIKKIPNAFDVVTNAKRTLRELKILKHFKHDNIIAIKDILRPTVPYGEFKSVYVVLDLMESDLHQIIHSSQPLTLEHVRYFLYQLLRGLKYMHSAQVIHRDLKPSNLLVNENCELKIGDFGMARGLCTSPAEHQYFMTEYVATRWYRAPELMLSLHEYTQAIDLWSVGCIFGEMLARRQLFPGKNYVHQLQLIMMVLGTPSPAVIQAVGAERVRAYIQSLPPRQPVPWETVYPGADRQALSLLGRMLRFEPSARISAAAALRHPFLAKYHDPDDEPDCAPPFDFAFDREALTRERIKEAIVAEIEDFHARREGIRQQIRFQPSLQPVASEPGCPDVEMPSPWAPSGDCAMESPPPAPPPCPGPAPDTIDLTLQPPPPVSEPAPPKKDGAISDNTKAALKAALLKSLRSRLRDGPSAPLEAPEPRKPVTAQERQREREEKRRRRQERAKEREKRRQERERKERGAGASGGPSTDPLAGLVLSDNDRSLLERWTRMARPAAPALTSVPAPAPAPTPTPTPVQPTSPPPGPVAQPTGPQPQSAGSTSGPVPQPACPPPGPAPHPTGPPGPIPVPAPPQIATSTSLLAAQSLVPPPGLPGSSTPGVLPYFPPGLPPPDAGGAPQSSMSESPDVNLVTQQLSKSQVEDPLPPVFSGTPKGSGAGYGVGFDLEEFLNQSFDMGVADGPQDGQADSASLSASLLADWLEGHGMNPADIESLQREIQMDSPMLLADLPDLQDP

[17] = kinase inhibitors against Plasmodium liver-stage infection, cell-based, known kinase inhibitor set, luminescence, hepatoma host viability (AID 624392; call rule not given here;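 further: infected cells incubated roughly two days before readout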); details: Plasmodium liver stage in hepatoma cells, luciferase luminescence, concentration not given here; liver cell % of control: measured here: host liver cell viability; parasite % of control: stronger effect = lower value
[18] = measured here: combination with BGB at IC20, at 0.5 µM
[19] = measured here: combination with cisplatin at IC20, at 0.5 µM
[20] = measured here: combo with BGB at IC20, at 0.5 µM
[21] = measured here: combo with cisplatin at IC20, at 0.5 µM
[22] = measured here: inhibition with BGB combination, at 0.05 µM
[23] = measured here: inhibition with cisplatin combination, at 0.05 µM
[24] = measured here: combination with cisplatin, at 0.5 µM
[25] = measured here: combination with cisplatin, at 5 µM
[26] = BGB combination, concentration series, at 5 µM
[27] = cisplatin combination, concentration series, at 5 µM
[28] = measured here: combo with BGB IC20, at 0.5 µM
[29] = measured here: combo with cisplatin IC20, at 0.5 µM

SMILES: C/C(=C\C(=O)Nc1ccccc1C(=O)O)c1ccc2ccccc2c1
- inhibition ([1]; at 0.5 µM): -36.1% (inactive) and -95.9% (inactive)
- inhibition [1, 18]: -28.4% and -70.2%
- inhibition [1, 19]: -47.6% and -160%
- inhibition ([2]; at 0.5 µM): -6.95% (inactive) and -18.5% (inactive)
- inhibition [2, 20]: -7.43% and -31.2%
- inhibition [2, 21]: -10.4% and -19.6%
- inhibition ([3]; at 0.5 µM): 9.98% (inactive) and -21.6% (inactive)
- inhibition [3, 22]: 3.22% and -36.6%
- inhibition [3, 23]: -9.11% and -30.4%
- inhibition ([4]; at 0.5 µM): -3.77% (inactive) and -16.3% (inactive)
- inhibition [4, 24]: 1.51% and -14.7%
- inhibition [4, 25]: 6.83% and -4.92%
- inhibition [5, 26]: -7.61% and -2.79%
- inhibition ([5]; at 0.5 µM): -8.12% (inactive) and -20.7% (inactive)
- inhibition [5, 27]: 1.63% and -4.56%
- inhibition ([6]; at 0.5 µM): -12.6% (inactive) and 0.11% (inactive)
- inhibition [6, 28]: -9.38% and 5.29%
- inhibition [6, 29]: -22.2% and -3.59%

SMILES: c1nc2nc(Nc3ccc(N4CCOCC4)cc3)nc(NC3CCCCC3)c2[nH]1
- parasite load remaining [7]: 59.2% (inactive)
- viability [7]: 68.1%

SMILES: N#CC1(c2cccc(C(=O)Nc3cc(Oc4ccc5nc(NC(=O)C6CC6)sc5n4)ccc3F)c2Cl)CC1
- AC50 [8]: 0.742 µM (active)

SMILES: CC(O)C1C(=O)N2C(C(=O)O)=C(SC3CNC(C(=O)N(C)C)C3)C(C)C12 (configuration not stated)
- z-score [9]: 0.545 (inactive)

SMILES: O=C(Nc1ncc(SCCN2CCCC2)s1)[C@]1(c2ccc(S(=O)(=O)C3CC3)cc2)C[C@H]1C1CCCCC1
- AC50 [8]: 16.6 µM (active)

SMILES: O=C(O)CO.[NH2-].[NH2-].[Pt+2]
- inhibition ([1]; at 0.5 µM): -21.5% (inactive)
- inhibition [1, 18]: -45.1%
- inhibition [1, 19]: 11.3%
- inhibition ([2]; at 0.5 µM): -6.84% (inactive)
- inhibition [2, 20]: -6.51%
- inhibition [2, 21]: -6.47%
- inhibition ([3]; at 0.5 µM): 4.06% (inactive)
- inhibition [3, 22]: -8.1%
- inhibition [3, 23]: -3.04%
- inhibition ([4]; at 0.5 µM): -20.3% (inactive)
- inhibition [4, 24]: -13.9%
- inhibition [4, 25]: -30.3%
- inhibition [5, 26]: -0.864%
- inhibition ([5]; at 0.5 µM): -1.6% (inactive)
- inhibition [5, 27]: 15.4%
- inhibition ([6]; at 0.5 µM): 13.7% (inactive)
- inhibition [6, 28]: 19.5%
- inhibition [6, 29]: 18.5%

SMILES: CC(C)OC(=O)[C@H](C)N[P@](=O)(OC[C@H]1O[C@@H](n2ccc(=O)[nH]c2=O)[C@](C)(F)[C@@H]1O)Oc1ccccc1
- inhibition ([1]; at 0.5 µM): -13.4% (inactive)
- inhibition [1, 18]: 11.7%
- inhibition [1, 19]: -20.8%
- inhibition ([2]; at 0.5 µM): -3.62% (inactive)
- inhibition [2, 20]: -1.34%
- inhibition [2, 21]: -5.16%
- inhibition ([3]; at 0.5 µM): 0.46% (inactive)
- inhibition [3, 22]: -14.4%
- inhibition [3, 23]: -6.56%
- inhibition ([4]; at 0.5 µM): -20% (inactive)
- inhibition [4, 24]: -25%
- inhibition [4, 25]: -21.1%
- inhibition [5, 26]: 0.431%
- inhibition ([5]; at 0.5 µM): -0.57% (inactive)
- inhibition [5, 27]: 20%
- inhibition ([6]; at 0.5 µM): 4.95% (inactive)
- inhibition [6, 28]: 12%
- inhibition [6, 29]: 8.21%

SMILES: Nc1nc2[nH]cc(CCc3ccc(C(=O)N[C@@H](CCC(=O)O)C(=O)O)cc3)c2c(=O)[nH]1
- remaining NAD [10]: 10 nM (inactive)

SMILES: C/C=C1\C2C=C(C)CC1(N)c1ccc(=O)[nH]c1C2 (configuration not stated)
- fold fluorescence [11]: 4.5 [at 206.3 µM] (inactive)

SMILES: C[N+]1(C)[C@@H]2CC(OC(=O)C(O)(c3cccs3)c3cccs3)C[C@H]1[C@@H]1O[C@@H]12 (some centres not stated)
- parasite load remaining [7]: 18% (inactive)
- viability [7]: 66.5%
- z-score [9]: 0.685 (inactive)

SMILES: C[C@]12C=CC(=O)N[C@@H]1CC[C@@H]1[C@@H]2CC[C@]2(C)[C@@H](C(=O)Nc3cc(C(F)(F)F)ccc3C(F)(F)F)CC[C@@H]12
- remaining NAD [10]: 10 nM (inactive)

SMILES: CC1(C)C(=O)N(CCN2CCC(C(=O)c3ccc(F)cc3)CC2)c2ccccc21
- period change [12]: 0.085 h (inactive)
- inhibition [13]: -1% (inactive)
- fluorescence ratio (interference) [14]: 1 (inactive)
- outcome [15]: inactive
- z-score [9]: -1.21 (inactive)

SMILES: CCCCCCCCCCCCCCCC(=O)OC[C@@H](NC(=O)C(Cl)Cl)[C@H](O)c1ccc([N+](=O)[O-])cc1
- remaining NAD [10]: 10 nM (inactive)
- luciferase signal [16]: 64 AU (inactive)

SMILES: NC(N)=Nc1nc(CSCCC(N)=NS(N)(=O)=O)cs1
- inhibition [13]: -3% (inactive)
- fluorescence ratio (interference) [14]: 1 (inactive)
- outcome [15]: inactive
- z-score [9]: 1.1 (inactive) and 1.27 (inactive)

SMILES: COc1cc(Oc2ccnc3cc(OC)c(OC)cc23)ccc1NC(=O)NC(C)c1nccs1 (configuration not stated)
- liver cell % of control [17]: 91.8% and 94.8% and 112%
- parasite % of control [17]: 110% (inactive) and 137% (inactive) and 49.5% (inactive)
- outcome [8]: inactive

SMILES: COc1cc2ncnc(-n3nc(-c4ccccn4)nc3N)c2cc1OC
- inhibition ([1]; at 0.5 µM): -78.1% (inactive)
- inhibition [1, 18]: -51.1%
- inhibition [1, 19]: -60.2%
- inhibition ([2]; at 0.5 µM): -15.7% (inactive)
- inhibition [2, 20]: -13.6%
- inhibition [2, 21]: -21.1%
- inhibition ([3]; at 0.5 µM): -16.4% (inactive)
- inhibition [3, 22]: -29.1%
- inhibition [3, 23]: -13.1%
- inhibition ([4]; at 0.5 µM): -18.6% (inactive)
- inhibition [4, 24]: -13.8%
- inhibition [4, 25]: 1.78%
- inhibition [5, 26]: 15%
- inhibition ([5]; at 0.5 µM): -15.7% (inactive)
- inhibition [5, 27]: 9.66%
- inhibition ([6]; at 0.5 µM): 6.38% (inactive)
- inhibition [6, 28]: 7.82%
- inhibition [6, 29]: -1.55%
